About 83,000 compounds went through this panel and 20% of them were active in at least one assay; those are over-represented in the sample as a whole.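 A percent growth of 40 corresponds to 60% growth inhibition; 0 means no net growth; -100 means all cells died. Active threshold: below 10.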 The source made the active and inactive calls.

The values below come from PubChem BioAssay (NCI).

The test system of the assay is UACC-62 melanoma. Kind of assay: NCI-60 one-dose screen, 48 h (100 = growth as untreated, 0 = no growth, -100 = all killed). The note with it: 10 µM unless noted. On the procedure: Growth inhibition of the UACC-62 human tumor cell line is measured as a screen for anti-cancer activity. Cells are grown in 96 well plates and exposed to the test compound for 48 hours. Compounds are tested at a single concentration, which is 10^-5 M for most compounds. The reported endpoint is percent growth (GI% or GIPRCNT), where numbers from 0 - 100% represent growth inhibition, and numbers from -100% - 0 represent cell death. For example, a value of 40 represents 60% growth inhibition. A value of 0 means no net growth occurred over the course of the experiment. A value of -40 indicates 40% of cells at the beginning of the experiment died by the end of the experiment. A value of -100 means all cells are dead at the end of the experiment.
NCI-60 Human Tumor Cell Lines Screen was performed using the standard one-dose NCI protocol, which is described in more detail at https://dtp.cancer.gov/discovery_development/nci-60/default.htm.
Compounds with GIPRCNT values below 10 were considered active. Activity score was based on GIPRCNT using the following formula: […]
Score is 0 for GIPRCNT values of 100 or above, 50 for GIPRCNT values of 0, and 100 for GIPRCNT values of -100.
Turning to `Cc1cnc(N)nc1OCC(C)(C)CNC(=O)c1cccc(-c2ccc(S(=O)(=O)Nc3ccc4c(c3)N(C(=O)C3CC3)CCC4)cc2)c1`, the growth was 47.8% (inactive).
Regarding `COc1cc(/C=C/C(=O)/C=C/c2ccc(-n3ccnc3C)cc2)ccc1O`, the growth is 95.1% (inactive).
In the case of `C=C1C(=O)O[C@H]2[C@H]1CC/C(COC(=O)NCc1ccc(Cn3c(=O)sn(-c4ccc(Cl)cc4)c3=O)cc1)=C\CC[C@@]1(C)O[C@@H]21` it was 76.5% (inactive); in that of `CC(C)C1=NOC(=O)C1=Cc1cn(-c2ccco2)nc1-c1ccccc1`, 87.6% (inactive).
For the molecule `O=C(N/N=C1\c2ccccc2-c2cccc(C(=O)O)c21)c1ccc(O)cc1`, the growth was 93.8% (inactive).
As for `COC(=O)C(=Cc1ccccc1[N+](=O)[O-])C(=O)OC`, the figure is 19.6% (inactive); as for `C=C(C)[C@@H]1CC[C@]2(C(=O)OC)CC[C@]3(C)[C@H](CC[C@@H]4[C@@]5(C)CC/C(=N\OCCC(=NCCC#N)NOCCC#N)C(C)(C)[C@@H]5CC[C@]43C)[C@@H]12`, -25.8% [100 µM] (active).
In the case of `CCCC[C@@H](C=O)NC(=O)[C@H](CC(C)C)NC(=O)[C@H](CC(C)C)NC(=O)OCc1ccccc1` it was -38% (active); in that of `COC(=O)[C@H](CC(C)C)NC(=O)NC(=O)NC(=O)CI`, 86.4% (inactive).
In the case of `C/C=C/C1OC23CCCCC2C(C#N)(C(=N)O3)C1(C#N)C#N` (stereo not given) it was 87% (inactive); in that of `CC(C)C1=NOC(=O)C1=Cc1cn(-c2ccccc2)nc1-c1ccc(Cl)cc1`, 75.6% (inactive); in that of `Cc1cccc(C[C@H](NC(=O)Nc2ccc(Cl)cc2F)C(=O)N[C@@H]2C(=O)N3C[C@H](O)C[C@H]3C(=O)N3CCCC[C@H]3C(=O)N[C@@H](C)C(=O)N3C[C@H](C)C[C@H]3C(=O)O[C@H]2C)c1`, -26.1% (active).
`O=C(OCc1ccc2c(Cl)cc(Cl)c(O)c2n1)N1CCN(C(=O)c2cc3cc(F)ccc3[nH]2)CC1`: the growth was 35.3% (inactive).
In the case of `COc1ccc(OC)c([N+](=O)[O-])c1C(=O)CNC(C)=O`, the growth was 95.8% (inactive).
As for `COc1cc2c(O)n(CCCN3CCOCC3)c3c4cnc5cccc(c(=O)c3c2cc1OC)c54`, the figure is 10.5% (inactive); as for `C=C(C)[C@@H]1CC[C@]2(C(=O)NCCNCCNCCN)CC[C@]3(C)[C@H](CC[C@@H]4[C@@]5(C)CCC(=O)C(C)(C)[C@@H]5CC[C@]43C)[C@@H]12`, -77.9% [100 µM] (active).
As for `O=C(Nc1ccc(Cl)c(C(F)(F)F)c1)Nc1ccc(-c2cccnc2)cc1N1CCC(CO)CC1`, the figure is 37% (inactive); as for `COc1cc2c(=O)[nH]c3cc([N+](=O)[O-])ccc3c2cc1[N+](=O)[O-]`, 41.4% (inactive).
In the case of `Cc1ccc2c(n1)C(=O)C(Cl)=C(Nc1ccc(N3CCN(C)CC3)cc1)C2=O` it was -49.4% (active).
On to `C[C@H]1[C@H](C)CC[C@]2(C(=O)O)CC[C@]3(C)C(=CC[C@@H]4[C@@]5(C)C/C(=C/c6ccco6)C(=O)C(C)(C)[C@@H]5CC[C@]43C)[C@H]12`, for which the growth is -94.4% [100 µM] (active).
In the case of `C=C(C)[C@@H]1CC[C@]2(COC(=O)c3ccccc3C(=O)O)CC[C@]3(C)[C@H](CC[C@@H]4[C@@]5(C)CC[C@H](OC(=O)c6ccccc6C(=O)O)C(C)(C)[C@@H]5CC[C@]43C)[C@@H]12` it was -18.7% [100 µM] (active); in that of `Cc1cccc(C[C@H](NC(=O)Nc2ccc(Cl)cc2F)C(=O)N[C@@H]2C(=O)N3C[C@H](OC(=O)CCN(C)C)C[C@H]3C(=O)N3CCCC[C@H]3C(=O)N[C@@H](C)C(=O)N3C[C@H](C)C[C@H]3C(=O)O[C@H]2C)c1`, 13.4% (inactive); in that of `Cn1cc(-c2nnc(-c3cn(C)c4ncc(Br)cc34)s2)c2cc(Br)ccc21`, 86.7% (inactive).
In the case of `CNC(=O)c1cc(Oc2ccc3nc(NC(=O)c4ccc5ncccc5c4)sc3c2)ccn1` it was 94.9% (inactive).
In the case of `CCOC(=O)CC(c1ccccc1)C(C#N)c1ccccc1` (stereo not given) it was 97.3% (inactive); in that of `CN(Cc1cccc(C(F)(F)F)c1)C(=O)[C@@H](CC(=O)N1CCC(N2CCCCC2)CC1)N1C(=O)[C@@H](N2C(=O)OC[C@@H]2c2ccccc2)[C@H]1/C=C/c1ccccc1`, 96.2% (inactive).
Regarding `Cc1ccc(S(=O)(=O)N/N=C2\CC3CCC2(C)C3(C)C)cc1` (stereo not given), the growth is 77.2% (inactive).
Regarding `O=C(CCCSc1nc(-c2ccccc2)cc(-c2ccccc2)n1)NO`, the growth is -20.9% (active).
As for `COc1ccc2c(c1)C(C)Cc1c(ncnc1-n1cnc3ccccc31)N2C` (stereo not given), the figure is 39% (inactive); as for `CCCN1CC(c2ccc(OC)c(OC)c2)=C(c2cn(C(=O)OCC)c3ccccc23)C1=O`, 18.3% (inactive); as for `CC1(C)CC[C@]2(C(=O)O)CC[C@]3(C)[C@H](CC[C@@H]4[C@@]5(C)CCC(=O)C(C)(C)[C@@H]5CC[C@]43C)[C@H]2[C@H]1OC(=O)C(F)(F)F`, -85.2% [100 µM] (active).
As to `CC1(C)C(=O)/C(=C\c2ccco2)C[C@]2(C)[C@H]3CC=C4[C@@H]5C[C@](C)(C(=O)O)CC[C@]5(C)CC[C@@]4(C)[C@]3(C)CC[C@@H]12`, the growth is -83.7% [100 µM] (active).
In the case of `C=C(C)[C@@H]1CC[C@]2(C(=O)N3CCN(C)CC3)CC[C@]3(C)[C@H](CC[C@@H]4[C@@]5(C)C/C(=C/c6ccncc6)[C@H](O)C(C)(C)[C@@H]5CC[C@]43C)[C@@H]12` it was -56% [100 µM] (active); in that of `CC(C)C1=NOC(=O)C1=Cc1cn(-c2cccnc2)nc1-c1ccccc1`, 90.4% (inactive); in that of `OC(c1ccc(Cl)cc1)(c1ccc(Cl)cc1)C(O)(c1ccc(Cl)cc1)c1ccc(Cl)cc1`, 50.8% (inactive).
In the case of `O=C(COc1cccc(/C=C2\Oc3ccccc3C2=O)c1)c1ccc([N+](=O)[O-])cc1` it was 72.2% (inactive).
As for `COc1ccc(C(=O)CSc2nccc(Nc3ccc(C(=O)O)cc3)n2)cc1`, the figure is 89.7% (inactive); as for `O=S(=O)(/N=c1/n(-c2ccccc2)nc2n1CCN2C1=NCCN1)c1ccc(-c2ccccc2)cc1`, 109% (inactive).
For the molecule `C[N+](C)(C)c1ncnc2[n-]cnc12`, the growth is 83.2% (inactive).
As for `COC(=O)[C@]12CCC(C)(C)C[C@H]1C1=CC[C@@H]3[C@@]4(C)C/C(=C/c5cccnc5)C(=O)C(C)(C)[C@@H]4CC[C@@]3(C)[C@]1(C)CC2`, the figure is -59.4% [100 µM] (active).
